From PubChem BioAssay AID2528 (National Center for Advancing Translational Sciences (NCATS), 2010)
Where “and” joins values, the source holds several entries; their conditions need not be identical. Equal entries are not always repeated. Among all 350,000 compounds or so, about 700 (0.2%) were called active. The list comes from a sample in which actives are over-represented; it also holds similar structures and randomly drawn compounds. Unmarked numbers belong to inactive results. Calls follow the shape of the dose curve; as a rule, active = well fitted inhibition curve with a large enough effect; inconclusive = small, poorly fitted or top-dose-only effect; inactive = flat fitted curve, though single readings scatter.

molecular target: RecQ-like DNA helicase BLM (Homo sapiens) (UniProt P54132); assay: qHTS Assay for Inhibitors of Bloom's syndrome helicase (BLM); conditions: recombinant BLM DNA unwinding, fluorescence dequenching; series mostly up to 56.1 µM; activity change, negative = inhibition: at the top concentration; also: nearly all actives have a fitted effect of over 35% in size
Excerpt: Survival of cells and the faithful propagation of the genome depend on elaborate mechanisms of detecting and repairing DNA damage. Treatment of advanced cancer relies on radiation therapy or chemotherapy, which kill cancer cells by causing extensive DNA damage. It is often found, that cancer cells develop resistance to therapy through enhanced activity of DNA repair functions; this has led to an increased interest in developing drugs that interfere with DNA repair, which could sensitize cancer cells to conventional therapy.
This validation qHTS assay pertains to human BLM, which is important in resolving abnormal DNA structures formed during replication or homologous recombination. Shutting down the expression of BLM leads to chromosomal instability and higher radiation sensitivity in cultured cells.
The validation assay was a fluorescence quenching based kinetic qHTS for BLM Helicase DNA unwinding. The activity was measured as ATP-dependent separation of a 20-bp DNA duplex extended by 30-nt single-stranded tails (forked duplex). The forked DNA substrate was tagged with rhodamine fluorophore (carboxytetramethyl rhodamine, TAMRA) and BHQ-2 (Black Hole Quencher 2) dark quencher. Strand separation results in an increase in the fluorescence of TAMRA (excitation 525 nm, emission 598 nm). This substrate construct operates in a red-shifted region where very few compound library members have been noted to fluoresce (PubChem AIDs 593 and 594). An additional feature of the assay is the inclusion of 2.5 ug/ml poly (dIdC), to reduce interference by compounds such as DNA intercalators, a major source of false inhibitors.
Ian Hickson, University of Oxford
Opher Gileadi, Structural Genomics Consortium, University of Oxford
Screening Center PI: Austin, C.P.
Screening Center: NIH Chemical Genomics Center [NCGC]
Three uL of reaction buffer (25 mM Tris-HCl (pH 8.0), 5 mM NaCl, 2 mM MgCl2, 1mM DTT, 0.01% Tween- 20, and 2.5 ug/ml poly(dI-dC), including enzyme (50 nM BLM), were dispensed into a 1536-well Greiner black assay plate via solenoid-valve based nanoliter dispensers. Compounds (23 nl each in columns 5-48) and control (23 nl each in column 2 as dose-response) were transferred via a Kalypsys pintool equipped with a 1536-pin array. The plates were incubated for 15 min at room temperature, and then 1 ul of substrates (200 nM DNA and 2 mM ATP, final concentrations) was added to start the reaction. The plate was transferred into a ViewLux high-throughput CCD imager where the reaction progress was measured in a discontinuous kinetic mode (two reads spaced 2 hours apart, with intermediate room temperature incubation of the covered assay plate) by using standard red-fluorescence optics (excitation filter 525 nm, emission filter 598 nm). Enzyme-free and vehicle (DMSO) controls were included for signal normalization.
Potency is read from the fitted curve at half-maximal effect.

Sequence of RecQ-like DNA helicase BLM (Homo sapiens) (P54132 whole entry, looked up): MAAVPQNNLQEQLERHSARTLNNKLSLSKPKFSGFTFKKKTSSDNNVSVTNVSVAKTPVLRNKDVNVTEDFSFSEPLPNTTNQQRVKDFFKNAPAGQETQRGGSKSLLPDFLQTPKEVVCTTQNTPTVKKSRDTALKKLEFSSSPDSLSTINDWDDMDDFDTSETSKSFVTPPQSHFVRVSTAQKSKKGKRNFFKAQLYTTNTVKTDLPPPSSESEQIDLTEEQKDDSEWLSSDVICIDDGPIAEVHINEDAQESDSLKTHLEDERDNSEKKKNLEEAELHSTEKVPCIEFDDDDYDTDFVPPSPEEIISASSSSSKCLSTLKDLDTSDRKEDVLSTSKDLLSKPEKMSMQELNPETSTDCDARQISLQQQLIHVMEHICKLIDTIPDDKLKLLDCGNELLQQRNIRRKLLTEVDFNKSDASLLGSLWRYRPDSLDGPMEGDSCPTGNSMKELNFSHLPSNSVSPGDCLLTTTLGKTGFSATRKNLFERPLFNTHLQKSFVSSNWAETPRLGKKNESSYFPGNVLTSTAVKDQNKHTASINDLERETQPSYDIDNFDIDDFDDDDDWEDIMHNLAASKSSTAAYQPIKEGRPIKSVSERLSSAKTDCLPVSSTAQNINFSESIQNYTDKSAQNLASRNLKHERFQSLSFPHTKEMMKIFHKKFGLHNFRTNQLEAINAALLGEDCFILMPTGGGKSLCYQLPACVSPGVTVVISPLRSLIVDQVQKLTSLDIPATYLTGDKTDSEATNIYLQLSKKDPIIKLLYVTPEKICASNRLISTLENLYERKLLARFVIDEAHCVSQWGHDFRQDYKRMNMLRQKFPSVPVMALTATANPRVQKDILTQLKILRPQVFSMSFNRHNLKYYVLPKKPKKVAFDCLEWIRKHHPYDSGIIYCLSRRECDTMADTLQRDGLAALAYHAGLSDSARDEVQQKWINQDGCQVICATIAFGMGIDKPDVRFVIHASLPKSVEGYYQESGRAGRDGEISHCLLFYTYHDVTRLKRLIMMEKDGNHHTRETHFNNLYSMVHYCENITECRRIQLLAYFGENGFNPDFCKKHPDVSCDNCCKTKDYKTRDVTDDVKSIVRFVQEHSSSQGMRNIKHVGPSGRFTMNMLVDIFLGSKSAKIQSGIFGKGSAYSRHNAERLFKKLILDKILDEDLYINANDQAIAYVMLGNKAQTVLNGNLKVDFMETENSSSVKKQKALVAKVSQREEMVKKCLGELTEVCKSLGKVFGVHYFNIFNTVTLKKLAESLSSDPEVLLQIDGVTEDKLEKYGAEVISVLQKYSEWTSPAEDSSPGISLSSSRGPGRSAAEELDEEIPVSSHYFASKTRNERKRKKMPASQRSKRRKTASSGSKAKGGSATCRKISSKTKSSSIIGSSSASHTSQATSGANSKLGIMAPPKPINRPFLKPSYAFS

SMILES	activity change, negative = inhibition	Potency
O=C(c1cc(-c2ccc(Cl)cc2)on1)N1CCN(c2ccccc2)CC1	-2.16%	
Cc1ccc(-c2cc(C(F)(F)F)c(C#N)c(SCC(=O)Nc3ccccc3)n2)cc1	-0.785%	
Cc1ccc(/C=C(\C#N)C(=O)Nc2cccc3ncccc23)o1		7.94 µM (active)
N[C@@H](C(=O)O)c1ccc(P(=O)(O)O)cc1	1.25%	
CCCn1c(C)nc2c(NCCCCN(CC)CC)nc(C)nc21	-7.03%	
CCCS(=O)(=O)c1ncc(Cl)c(C(=O)Nc2scc(-c3ccccc3)c2C(=O)OCC)n1		inactive
O=c1c(-c2cc(F)cc(F)c2)nc2cnc(Oc3ccccc3)nc2n1C[C@H]1CCCO1	-7.56%	
FC(F)(F)c1ccccc1-c1nc(-n2ccnc2)c2ccccc2n1	-3.83%	
CN(c1ccccc1)c1nc(N)c([N+](=O)[O-])c(NCc2ccco2)n1	-4.92%	
O=C(O)C[C@@H]1NC(=O)[C@H](Cc2ccccc2)NC1=O	0.405%	
CC(=O)OCC1OC(C#CCCCc2ccccc2)C=CC1OC(C)=O (centres undefined)	-2.87% [at 12.4 µM] and 2.33% [at 12.4 µM]	
O=C(N/N=C/C=C/c1ccco1)c1cccs1		22.4 µM (active)
Cc1ccc2c(=O)c(C(=O)c3cccc(Cl)c3)cn(CC(=O)NCc3ccccc3)c2n1	1.52%	
NS(=O)(=O)c1ccc2nc(NC(=O)COc3ccccc3)sc2c1	-2.46%	
O=C1CN(Cc2ccccc2)S(=O)(=O)c2ccccc21	-3.21%	
C=C1O[C@@](CO)(n2cnc3c(N)ncnc32)[C@H](O)[C@@H]1O	0.613%	
CS(=O)(=O)N1CCC2(CC1)CN(Cc1ccccc1)C2	1.65%	
COc1ccc2c3c1OC1CC(O)C=C[C@@]31CCN(C)C2 (some centres undefined)	-12.8%	
CCOC(=O)c1c(N)n(-c2cccc(C)c2C)c2nc3ccccc3nc12	-6.93%	
COC(=O)C1(C)C=CC2(CCCCC2)N1C(C)=O (centres undefined)	-1.29%	
COC(=O)[C@@]1(Cc2ccc(F)cc2)[C@@H]2[C@@H](CC(=O)[C@H]2CC(=O)C(=O)N2CCCC2)CN1C(=O)c1ccccc1	-2.36%	
CCOC(=O)C1CCCN(C(=O)c2ccc3c(c2)sc2nc(-c4ccc(CC)cc4)cn23)C1 (centres undefined)	-2.58%	
CC(C)(C)c1ccc(OC2C=CC(C#Cc3ccccc3)OC2CO)cc1 (centres undefined)	-1.55% [at 12.4 µM]	
Nc1nc2[nH]c(=O)c(=O)[nH]c2c(=O)[nH]1	5.91%	

SMILES	activity change, negative = inhibition	Potency
N#Cc1c(N2CCCCC2)nc(N)c2c(N)nc(SCC(=O)O)cc12		28.2 µM (active)
C/C=C1\C2C=C(C)CC1(N)c1ccc(=O)[nH]c1C2 (centres undefined)	-1.88%	
O=C(c1cc2c(s1)CCC2)N1CCN(c2ccccc2)CC1		12.6 µM (active)
CN(C)c1cccc(C(=O)Nc2nc3ccc(S(=O)(=O)NC(C)(C)C)cc3s2)c1	-6.17%	
Cn1c(COc2ccc(Cl)cc2)nc2ccccc2c1=O		inactive
CN=C1S/C(=C\c2ccc(Sc3ccc(Cl)cc3)o2)C(=O)N1C	1.6%	
C=CC1=C2C=C(C3CC3)N(C(CO)CO)C=C2C(=O)C(C)(OC(=O)c2ccco2)C1=O (centres undefined)	-12.4% [at 12.4 µM]	
COc1ccc(N2CCN(C(=O)CSCc3nc(-c4ccccc4Cl)oc3C)CC2)cc1	-3.38%	
CC(=O)OCC1OC(C#Cc2ccccc2Cl)C=CC1OC(C)=O (centres undefined)	2.5% [at 12.4 µM]	
CC(=O)Oc1c2c(c3c(c1CC=C(C)C)O[C@@]14C(=CC5CC1C(C)(C)OC4(C/C=C(\C)C(=O)O)C5=O)C3=O)OC(C)(CCC=C(C)C)C=C2 (some centres undefined)	-15.4%	
COc1cc(OC)c(NC(=O)c2nc(-c3ccncc3)no2)cc1Cl	1.3%	
Cc1noc(C)c1C(=O)NCCc1ccc(S(N)(=O)=O)cc1	-0.714%	
N#Cc1cccc(CS(=O)(=O)c2nnnn2-c2cc(C(F)(F)F)cc(C(F)(F)F)c2)c1	2.23%	
O=S(O)S(=O)(=O)O	-2.82%	
Cc1noc(C)c1-c1ccc2ncnc(NCc3ccc4[nH]ccc4c3)c2c1	2.82%	
COCCn1c(=O)c(CCc2ccccc2)nc2cnc(N3CCNCC3)nc21	2.72%	
Cc1cccc(C)c1NC(=O)NC1=CCCN1C	-6.49%	
CN1C(=O)CN2CCc3ccccc3C2c2cc(Cl)ccc21 (centres undefined)	3.82%	
O=C(c1cc2ccccc2s1)N1CCN(c2ccccn2)CC1	-3.96%	
COc1ccccc1CNC(=O)C(=O)NCC(c1cccs1)S(=O)(=O)c1cccs1 (centres undefined)	-2.66%	
COc1ccc(OCCCn2c(C3CC(=O)N(c4ccc(F)cc4)C3)nc3ccccc32)cc1 (centres undefined)	-6.91%	
O=C(NC1CC(=O)N(c2ccc(F)cc2)C1)c1ccc(S(=O)(=O)N2CCCC2)cc1 (centres undefined)	0.711%	
Cc1[nH]c2ccccc2c1C(c1ccccc1)c1cccs1 (centres undefined)	-2.8%	
Cc1ccc(CCNC(=O)C2CCN(c3nnc(-n4cccc4CNc4ccc(C)cc4)s3)CC2)cc1	-9.92%	

SMILES	activity change, negative = inhibition	Potency
COc1ccccc1CNc1ccnc(-c2c(C)noc2C)n1	-3.97%	
Cc1ccc(-c2nc(SCc3ccc(Br)cc3)n3[nH]c(=O)cc3n2)cc1		28.2 µM (active)
COc1ccc(-c2nc(-c3ccccc3)oc2Nc2ccc3ccccc3c2)cc1	3.96%	
CCOC(=O)c1c(C)[nH]c2c1-c1ccccc1C(=O)C2=O		2.82 µM (active)
C=C/C1=C/Cc2ccccc2[C@H](C[N+](=O)[O-])C(C(=O)OC)(C(=O)OC)C1	1.77%	
CC(C)C(N)C(=O)OCCOCn1cnc2c(=O)[nH]c(N)nc21 (centres undefined)	-7.58%	
COc1ccc(NC(=O)CSc2nc(NS(=O)(=O)c3ccc(C)cc3)cc(=O)[nH]2)cc1		22.4 µM (active)
CCOC(=O)C1=NO[C@@]2(C=C(Br)C(=O)[C@H]3O[C@H]32)C1	4.08%	
CCN1CC=C2C(C#N)=C(N)C(C#N)(C#N)[C@H](c3ccoc3)[C@H]2C1		28.2 µM (active)
COc1ccccc1CNc1ncnc2ccc(-c3c(C)noc3C)cc12	1.02%	
O=C(N/N=C/c1ccco1)c1csc2c1CCCC2	-12.9%	
O=C(O)C(c1ccccc1)N1C(=O)/C(=C\c2ccc(-c3cccc(Cl)c3)o2)SC1=S (centres undefined)		22.4 µM (active)
CCOC(=O)c1c(C)[nH]c(C(=O)NCc2ccccc2OC)c1C	2.72%	
COc1cc(NS(=O)(=O)c2ccc3c(c2)OCC(C(=O)N2CCCC2)O3)cc(OC)c1 (centres undefined)	0.541%	
CC(C)C[C@@H](CC(=O)N[C@@H](CCC(=O)O)CC(=O)O)NC(=O)[C@@H]1CCCC[C@H]1NC(=O)C[C@@H](NC(=O)C[C@H](Cc1c[nH]c2ccccc12)NC(=O)[C@@H]1CCCC[C@H]1N)C(C)C	0.14%	
CC/C=C\C/C=C\C/C=C\C/C=C\C/C=C\C/C=C\CCC(=O)NC(C)C(=O)O (centres undefined)	3.92%	
COc1ccc(OC)c2sc(N3CCN(C(=O)C4COc5ccccc5O4)CC3)nc12 (centres undefined)	-5.31%	
COC(=O)c1ccc(C(NC(=O)OCc2ccccc2)/C(C)=C/[C@@H](C)C(=O)NCc2cc(C)on2)cc1 (some centres undefined)	-7.71%	
CO[C@H]1COC(=O)[C@@H](OCc2ccccc2)/C=C\[C@H](C)[C@@H](OC)COC(=O)[C@H](OCc2ccccc2)/C=C\[C@@H]1C	6.6% [at 12.4 µM]	
C=CCC(C)(O)c1ccco1 (centres undefined)	1.35%	
Cc1ccc(OCCCC(=O)Nc2ccc(S(=O)(=O)Nc3cc(C)nc(C)n3)cc2)cc1	-3.4%	
Clc1ccccc1CSc1nncn2c1cc1occc12	-3.01%	
O=C(NCc1ccccn1)c1ccc2nc(-c3ccco3)c(-c3ccco3)nc2c1		8.91 µM (active)
N#Cc1ccccc1-c1ccc2ncnc(NCc3cccnc3)c2c1	-6.8%	

SMILES	activity change, negative = inhibition	Potency
COc1ccc(-c2nc3ccc(C(=O)NCc4ccc(C)cc4)cc3nc2-c2ccc(OC)cc2)cc1	-3.72%	
COC(=O)[C@@H]1CC2=CC(=O)CC[C@]2(C)[C@@]23O[C@@H]2C[C@@]2(C)[C@@H](CC[C@@]24CCC(=O)O4)[C@H]13	4.16%	
COC(=O)C(C(=O)OC)[C@@H](NC=O)c1ccccc1	-1.06%	
CN(C(=O)COC(=O)c1cc(-c2ccco2)nc2ccccc12)C1CCS(=O)(=O)C1 (centres undefined)		3.16 µM (active)
Cc1ccc(-c2nn(-c3ccccc3)cc2/C=C2\SC(=S)N(CCCCCC(=O)O)C2=O)o1		28.2 µM (active)
O=C(NCCSc1ccccc1)c1ccco1	-7.71%	
CCc1ccc(NC(=O)c2cnc3c(-c4ccccc4)c(C)nn3c2C)cc1	-1.21%	
COc1ccccc1CNc1cc(-c2ccccc2CN(C)C)ncn1	-4.32%	
CC(=O)OCC(=O)C1CCC2C3CCC4=CC(=O)CC[C@@]4(C)C3CC[C@]12C (some centres undefined)	-10.3%	
Cn1c2ccccc2c(=O)c2c(=O)n(Cc3ccco3)c(COc3ccccc3)nc21		8.91 µM (active)
COc1ccc(-c2nc3c(c(SCC(=O)Nc4ccc(C(=O)O)cc4)n2)Cc2ccccc2O3)cc1		7.08 µM (active)
O=C(Nc1cccc(C(F)(F)F)c1)c1cc(Br)cc(Br)c1O	-13.1%	
COc1cccc(-c2cc(=O)c3cc(NC(=O)c4ccc(C)cc4)ccc3[nH]2)c1	1.5% [at 75.6 µM]	
Cc1ccc(-c2nnc(SCC(=O)NCc3ccccc3)nc2-c2ccc(C)cc2)cc1	-9.64%	
CCCCS(=O)(=O)N1C2=NC(C(=O)OC)=C(C(=O)OC)[C@@H]3N(Cc4ccccc4)c4ccccc4[C@]23C[C@H]1C(=O)OC	-0.97% [at 12.4 µM]	
Cc1ccc(NC(=O)CSc2nc(CSc3ccc(C)cc3)cc(=O)[nH]2)cc1	-5.28%	
CS(=O)(=O)c1ccc2nc(NC(=O)c3ccc(Cl)nc3)sc2c1		17.8 µM (active)
O=C(O)c1cc(Cl)c(Cl)cc1C(=O)Nc1cccc2ncccc12	-9.89%	
CC1(C)OC2CO[C@]3(COS(N)(=O)=O)OC(C)(C)OC3C2O1 (some centres undefined)	-7.65%	
C[C@H]1CC[C@H](C(=O)O)N[C@@H]1c1ccc(C#Cc2ccccc2)cc1	6.21% [at 12.4 µM]	
CC1(C)N=C(SCc2ccccc2Cl)c2ccccc2N1	-0.452%	
N#CCCn1c(=O)c(-c2cc(F)cc(F)c2)nc2cnc(Oc3ccccc3)nc21	-12.2%	
